{
  "source": "PubChem BioAssay (NCATS)",
  "note": "Results filed as inconclusive are left out. Entries that show only a call come without a potency. The source made the active and inactive calls. Calls follow the shape of the dose curve; as a rule, active = well fitted cell-killing curve with a large enough effect; inconclusive = small, poorly fitted or top-dose-only effect, or effect the other way; inactive = no such curve, though single readings can be large or run the other way. Potency is read from the fitted curve at half-maximal effect.",
  "data": [
    {"test": "Quantitative High-Throughput drug screen in 47 multiple myeloma cell lines against the NCATS MIPE library collection: KMS28BM_JCRB cell viability assay (AID 1919874); also: nearly all actives have a fitted effect of over 35% in size", "details": "CellTiter-Glo ATP, 48 h; series mostly up to 45.8 µM", "source_text": "PI: Beverly A. Mock Ph.D.\nLaboratory of Cancer Biology and Genetics,\nCenter for Cancer Research, National Cancer Institute,\nNational Institute of Health, Bethesda, Maryland\nDrug resistance and disease progression are common in multiple myeloma (MM) patients, underscoring the need for new therapeutic combinations. […] We hypothesized that effective combinations would reduce MYC expression and enhance p16 activity. […] These preclinical data identify potentially useful drug combinations for evaluation in drug-resistant MM and reveal potential mechanisms of combined drug sensitivity.\nDescribed herein is the primary MIPE qHTS used to cherrypick compounds. Validated compounds were then further tested for potential synergistic activiy.\n[1] Peat TJ, Gaikwad SM, Dubois W, Gyabaah-Kessie N, Zhang S, Gorjifard S, Phyo Z, Andres M, Hughitt VK, Simpson RM, Miller MA, Girvin AT, Taylor A, Williams D, D'Antonio N, Zhang Y, Rajagopalan A, Flietner E, Wilson K, Zhang X, Shinn P, Klumpp-Thomas C, McKnight C, Itkin Z, Chen L, Kazandijian D, Zhang J, Michalowski AM, Simmons JK, Keats J, Thomas CJ, Mock BA. Drug combinations identified by high-throughput screening promote cell cycle transition and upregulate Smad pathways in myeloma. Cancer Lett. 2023 Aug 1;568:216284. doi: 10.1016/j.canlet.2023.216284. Epub 2023 Jun 24. PMID: 37356470; PMCID: PMC10408729.\nSEQUENCE No. (e.g., 1, 2, 3, etc.); […] (e.g., Cells, Incubation, Reagent, etc.); VALUE and DESCRIPTION.\n1; Cells; 5 uL; white, solid bottom 1536-well Greiner assay plate.\n2; Compounds; 23 nL; Kalypsis pin tool (Wako USA) equipped with a 1536-well pin head to transfer to the assay plates.\n3; Incubation; 48 hours; 37C incubation.\n4; Reagent;5uL; CellTiter Glo (Promega).\n5; Detector; 425V; Luminescence; Viewlux PerkinElmer.\nNOTES (numbers refer to Sequence numbers above)\n1. The cell-based screening methods employed in this study were like those previously published. Briefly, the corresponding myeloma cell lines were screened in 1,536-well plates with 500 cells, 5-uL per well for inhibition of cell viability (assessed by measuring ATP levels with CellTiterGlo).\n2. NCATS MIPE 4.0 library of approved and investigational drugs were added using the Kalypsis pin tool. Wells treated with DMSO only for 100% viability and media only for 0% viability were used as controls.\n3. The assay plates were covered and incubated for 48 hours in a 37C, 5% CO2 incubator with controlled humidity.\n4. After 48 hours, CellTilter-GloTM luminescent substrate mix (Promega) reagent was added to the assay plate and plates we incubated for 5 min at room temperature.\n5. Signal was measured as median relative luminescence units on a ViewLux (PerkinElmer) multiplate reader.\n[1] Heske CM, Davis MI, Baumgart JT, Wilson K, Gormally MV, Chen L, Zhang X, Ceribelli M, Duveau DY, Guha R, Ferrer M, Arnaldez FI, Ji J, Tran HL, Zhang Y, Mendoza A, Helman LJ, Thomas CJ. Matrix Screen Identifies Synergistic Combination of PARP Inhibitors and Nicotinamide Phosphoribosyltransferase (NAMPT) Inhibitors in Ewing Sarcoma. Clin Cancer Res. 2017 Dec 1;23(23):7301-7311. doi: 10.1158/1078-0432.CCR-17-1121. Epub 2017 Sep 12. PMID: 28899971; PMCID: PMC6636827.", "values": [
      {"molecule": "CN1CCN(C(=O)O[C@H]2c3nccnc3C(=O)N2c2ccc(Cl)cn2)CC1", "Potency": "inactive"},
      {"molecule": "Cc1cccc(C)c1NC(=O)CN1CCCC1=O", "Potency": "inactive"},
      {"molecule": "C[C@@H]1O[C@@H](O[C@H]2C[C@@H](O)[C@]3(CO)[C@H]4[C@H](O)C[C@]5(C)[C@@H](C6=CC(=O)OC6)CC[C@]5(O)[C@@H]4CC[C@]3(O)C2)[C@H](O)[C@H](O)[C@H]1O", "Potency": "20.9 nM (active)"},
      {"molecule": "CC(O)(CS(=O)(=O)c1ccc(F)cc1)C(=O)Nc1ccc(C#N)c(C(F)(F)F)c1", "note": "(configuration not stated)", "Potency": "inactive"},
      {"molecule": "COc1ccc2c(c1OC)CN1CCc3cc4c(cc3C1C2)OCO4", "note": "(configuration not stated)", "Potency": "inactive"},
      {"molecule": "CNC(=O)c1ccc(N2C(=S)N(c3ccc(C#N)c(C(F)(F)F)c3)C(=O)C23CCC3)cc1F", "Potency": "inactive"},
      {"molecule": "Cn1cc(C2=C(c3cn(C4CCN(Cc5ccccn5)CC4)c4ccccc34)C(=O)NC2=O)c2ccccc21", "Potency": "inactive"},
      {"molecule": "COC1(CS(=O)c2ccccc2)CCN(CCc2c[nH]c3ccc(F)cc23)CC1", "note": "(configuration not stated)", "Potency": "743 nM (active)"},
      {"molecule": "O=C1CC[C@@]2(O)[C@H]3Cc4ccc(O)c5c4[C@@]2(CCN3CC2CC2)[C@H]1O5", "Potency": "inactive"},
      {"molecule": "COc1ccc(C(=O)c2c(C)n(CCN3CCOCC3)c3ccccc23)cc1", "Potency": "inactive"},
      {"molecule": "O=C(O)C(=O)c1cn(Cc2ccccc2)c2ccc(-c3ccc(OC(F)(F)F)cc3)cc12", "Potency": "inactive"},
      {"molecule": "Cn1c(CCCC(=O)O)nc2cc(N(CCCl)CCCl)ccc21", "Potency": "inactive"},
      {"molecule": "N[C@@H](Cc1ccc(N(CCCl)CCCl)cc1)C(=O)O", "Potency": "23500 nM (active)"},
      {"molecule": "C[C@@H]1[C@@H](CC(C[C@H]2O[C@@H]3O[C@]4(C)CC[C@@H]5[C@H](C)CC[C@@H]([C@H]2C)[C@@]35OO4)C[S+](=O)([O-])c2ccc(COC(=O)N(C)C)cc2)O[C@@H]2O[C@]3(C)CC[C@H]4[C@H](C)CC[C@@H]1[C@@]24OO3", "note": "(some centres not stated)", "Potency": "264 nM (active)"},
      {"molecule": "Fc1ccc(C(OCCN2CCN(CCCc3ccccc3)CC2)c2ccc(F)cc2)cc1", "Potency": "13200 nM (active)"},
      {"molecule": "COC[C@@H](NC(C)=O)C(=O)NCc1ccccc1", "Potency": "inactive"},
      {"molecule": "CNCC(O)c1ccc(O)cc1", "note": "(configuration not stated)", "Potency": "inactive"},
      {"molecule": "CC1=C2C[C@@H]3[C@@H](CC=C4C[C@@H](O)CC[C@@]43C)[C@@H]2CC[C@]12O[C@H]1C[C@H](C)CN[C@H]1[C@H]2C", "Potency": "inactive"},
      {"molecule": "CN(C)CCN(C)CCc1ccc(Cl)c(Cl)c1", "Potency": "inactive"},
      {"molecule": "CN(C)[C@@H]1C(=O)C(C(N)=O)=C(O)[C@@]2(O)C(=O)C3=C(O)c4c(O)cccc4[C@@](C)(O)[C@H]3C[C@@H]12", "Potency": "inactive"},
      {"molecule": "NCC1(CC(=O)O)CCCCC1", "Potency": "inactive"},
      {"molecule": "Cc1sc2c(c1C)C(c1ccc(Cl)cc1)=N[C@@H](CC(=O)OC(C)(C)C)c1nnc(C)n1-2", "Potency": "105 nM (active)"}
    ]}
  ]
}
